Most compounds without a hit are left out; they make up all but 2.4% or so of the library.
M1 ag = activates human CHRM1 receptor | hit rate 0.33% among 360,000 | CHO-K1 hM1, Fluo-8 calcium fluorescence, agonist mode; 0% DMSO, 100% acetylcholine EC100 | AID 588814 | P11229 | activation, % at 3 µM;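 active = activation above the run's mean compound activation plus 3 SD, cut at about 16% in these data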;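 note: peak over basal fluorescence ratio within a 140 s kinetic read after compound addition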
Target sequence (P11229 whole entry, looked up): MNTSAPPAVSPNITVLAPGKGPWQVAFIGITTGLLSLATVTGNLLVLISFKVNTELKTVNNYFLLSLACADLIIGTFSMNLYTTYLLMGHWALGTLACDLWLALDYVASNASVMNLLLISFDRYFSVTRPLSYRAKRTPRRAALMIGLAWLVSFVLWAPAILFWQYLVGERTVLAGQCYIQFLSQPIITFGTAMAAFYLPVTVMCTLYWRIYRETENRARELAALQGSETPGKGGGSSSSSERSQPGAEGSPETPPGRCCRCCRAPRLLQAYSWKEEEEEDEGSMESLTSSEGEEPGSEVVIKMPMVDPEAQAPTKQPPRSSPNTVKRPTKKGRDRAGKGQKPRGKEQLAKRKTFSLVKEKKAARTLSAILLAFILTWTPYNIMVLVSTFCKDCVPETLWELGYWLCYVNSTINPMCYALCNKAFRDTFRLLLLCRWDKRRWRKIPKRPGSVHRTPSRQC
CHRM1 PAM = human CHRM1 positive allosteric modulation. AID 588819. hit rate 0.088% among 360,000. CHO-K1 hM1, Fluo-8 calcium fluorescence, ACh EC20; 0% = ACh EC20, 100% = maximal ACh. activation, % at 3 µM; in the data active = activation above about 19%, passing the limit was not always enough
M1 antag = human CHRM1 antagonism; CHO-K1 hM1, Fluo-8 calcium fluorescence, ACh EC80 antagonist; hit rate 1.3% among 360,000; inhibition, % at 3 µM;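 active = percent inhibition above its own plate's cutoff, namely the mean of that plate's compound wells plus 3 SD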;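 note: peak over basal fluorescence ratio during 140 s after agonist addition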
CHO-K1 Ca PAM = counter-screen for M1 PAMs: effect in parental CHO-K1 cells. ATP EC20, Fluo-8 calcium fluorescence; 0% at ATP EC20, 100% at ATP max. activation, % at 3 µM. hit rate 0.02% among 360,000;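 active = activation above the run cutoff, the mean activation of all test compounds plus 3 SD, cut at about 40% in these data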;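 note: peak over basal fluorescence ratio in a 140 s read after ATP addition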
CHO-K1 Ca antag = nonselective inhibitor or artifact in parental CHO-K1 cells; ATP-induced calcium, Fluo-8 fluorescence; inhibition, % at 3 µM; hit rate 0.6% among 360,000; AID 602250;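 active = inhibition above a per-plate cutoff, the plate's mean sample inhibition plus 3 SD, cut at about 24% in these data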
CHO-K1 Ca ag = M1 agonist counterscreen hit in parental CHO-K1 cells | Fluo-8 calcium fluorescence; scaled to maximal ATP response, vehicle zero | activation, % at 3 µM | hit rate 0.48% among 360,000 | AID 602248; in the data active = activation above about 15%;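 note: untransfected CHO-K1 host cells lacking M1 receptor as counterscreen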
Hits are given with their value; . = inactive; / = no result shown; ! = not active in a repeat.

SMILES	M1 ag	CHRM1 PAM	M1 antag	CHO-K1 Ca PAM	CHO-K1 Ca antag	CHO-K1 Ca ag
O=C(O)c1ccccc1-c1nnc2c(Cl)cc(C(F)(F)F)cn12	.	.	95.0	.	.	.
O=C(N/N=C/c1cc(Cl)cc(Cl)c1O)c1ccncc1	.	.	.	.	.	15.2
Cc1ccc(NC2CCCN(C(=O)c3cn(C)c4ccccc34)C2)cc1C (stereo not drawn)	.	.	.	.	.	.
COc1ccc(C(=O)OCC(=O)NCCc2ccc(F)cc2)cc1S(=O)(=O)N1CCOCC1	.	.	33	.	.	.
CN(C)c1ccc(O)c2c1CC1CC3[C@@H](N(C)C)C(=O)C(C(N)=O)=C(O)[C@]3(O)C(=O)C1=C2O (stereo partly drawn)	.	.	.	.	.	.
CC(C)C[C@H](NC(=O)N1CCn2c1nc1ccccc12)C(=O)NCc1ccc2c(c1)OCO2	.	.	.	.	.	.
Cc1cc2ccc3ccccc3c2cc1CN(C)C	.	.	.	.	.	.
CC(C)(CC(=O)N1CCN(c2ccc(Cl)cc2)CC1)CC1=NS(=O)(=O)c2ccccc2N1	.	.	30	.	.	.
CC(=O)Nc1ccc(S(=O)(=O)N[C@@H](C)C(=O)NC2CCCc3ccccc32)cc1 (stereo partly drawn)	.	.	.	.	.	.
O=CNCCCc1nc2ccccc2n1Cc1ccccc1	.	.	.	.	36	.
CCC1(c2ccccc2)NC(=O)N(CC(=O)Nc2ccccc2N2CCCCC2)C1=O (stereo not drawn)	36.9	.	.	.	.	38.1
Nc1[nH]n(-c2ccccc2)c(=O)c1N=Nc1ccccc1[N+](=O)[O-]	.	.	.	.	.	.
CCOC(=O)C1CCN(CCC(=O)Nc2ccc(C)cc2)CC1	.	.	.	.	.	.
CC(CCC(C)C(C)(C)C)[C@@H]1CC[C@H]2C3C[C@H](OS(O)(=S)=S)[C@H]4C[C@H](OS(O)(=S)=S)[C@@H](OS(O)(=S)=S)C[C@]4(C)[C@H]3CC[C@]12C (stereo partly drawn) (tested in a mixture with another compound)	37	.	.	46	.	24
COc1ccccc1Oc1ccc2c(c1)C(=O)N(c1cccc3ncccc13)C2=O	.	.	.	.	24	.
N#Cc1cccc2cccc(S(=O)(=O)N3CCOCC3)c12	.	.	.	.	26.1	.
CN(CC(O)COC(c1ccccc1)c1ccccc1)C1CCCCC1 (stereo not drawn)	.	.	29.6	.	.	.
CC(CCCN1CCCC1)Nc1ccnc2cc(Cl)ccc12 (stereo not drawn)	.	.	57.6	.	.	.
O=C(COCc1ccccc1)N[C@@H]1c2ccccc2CC[C@@H]1OCc1ccccc1	.	.	.	.	.	.
COc1ccccc1CCNCc1ccc(OC)c(OCc2ccccc2)c1	.	.	34	.	.	20
CN(C)CCCN(C(=O)c1ccco1)c1nc2c(F)cc(F)cc2s1	.	.	.	.	.	.
COc1cccc(-c2ncn(CCc3ccccc3OC)c2C(C)C)c1	/	/	/	.	.	.
O=C(C[n+]1ccccc1)Nc1ccc(Oc2ccccc2)cc1	.	.	90.9	.	.	.
O=C(Nc1ccnn1C1CCN(Cc2cc(Cl)ccc2O)CC1)c1cccnc1	.	.	40	.	.	.
COc1ccc(-c2cc(C3CCN(Cc4ccc([N+](=O)[O-])cc4)CC3)[nH]n2)cc1	.	.	.	.	.	.
SMILES	M1 ag	CHRM1 PAM	M1 antag	CHO-K1 Ca PAM	CHO-K1 Ca antag	CHO-K1 Ca ag
COc1cc(/C=N/NC(=O)CC#N)ccc1Oc1nc(Cl)ncc1F	.	.	.	.	.	.
OC(CSc1ccccc1)CN1CCN(c2ccc(Cl)cc2)CC1 (stereo not drawn)	.	.	.	.	.	.
CCN(C(=O)CCS(=O)(=O)c1cccc2nonc12)c1ccc(F)cc1	.	.	.	.	.	.
COc1ccc2nc(SCC(=O)Nc3nccs3)[nH]c2c1	.	.	.	.	.	.
O=S(=O)(c1ccccc1)C1CON(Cc2ccccc2)C1c1ccccc1 (stereo not drawn)	.	.	.	.	36	.
CNCC/C=C1/c2ccccc2CSc2ccccc21	.	.	95	.	.	.
NC(c1ccccc1)c1csc(Nc2cc(Oc3ccccc3)ncn2)n1 (stereo not drawn)	.	.	60	.	.	.
Cc1ccc(OCC(=O)Nc2ccc3c(c2)nc(CCN2CCN(c4ccccn4)CC2)n3C)cc1	.	.	62	.	.	.
CCCc1nc(NCc2ccccn2)c2nnn(Cc3ccccc3F)c2n1	.	.	.	.	30.2	.
CCOc1ccc(NS(=O)(=O)c2ccc(C(=O)N3CC(C)OC(C)C3)cc2)cc1 (stereo not drawn)	55	.	34	.	.	41
CC1CCN(CCOCCSc2ccc(Cl)cc2)CC1	.	.	.	.	27	.
Cc1nnsc1S(=O)(=O)c1ccccc1	.	.	.	.	.	.
CCCNC(=O)Cn1c(=O)/c(=C\c2ccc(-c3ccc([N+](=O)[O-])cc3)o2)s/c1=C\C(=O)C(C)(C)C	21.9	.	36.7	.	.	22.6
COCCn1c(SCC(=O)N(C)c2c(N)n(Cc3ccccc3)c(=O)[nH]c2=O)nnc1-c1cccc(C)c1	.	.	.	.	.	.
CCOC(=O)c1cc(C#N)c(SC)nc1C	.	.	.	.	.	.
COc1cccc(OC)c1C(=O)Nn1c(-c2cccc(C)c2)nc2ccccc2c1=O	.	.	.	.	24	.
CC(C)c1nc2c(c(=O)c3ccccc3n2C)c(=O)n1CCc1ccccc1	20	.	.	.	.	21
C[C@@H]1CN([C@H](C)CO)C(=O)CCCn2cc(nn2)CO[C@H]1CN(C)C(=O)Nc1cccc(F)c1	.	.	.	.	.	.
CCCS(=O)(=O)N1CCN(Cc2ccccc2C(F)(F)F)CC1	.	.	.	.	.	.
CCOC(=O)CSc1ccc(C(=O)NCCN2CCOCC2)cc1[N+](=O)[O-]	.	.	46.5	.	.	.
CCC(=O)N(Cc1cc(=O)[nH]c2ccccc12)c1ccccc1	.	.	31	.	.	.
CCN(C(=O)COC(=O)c1ccc(S(=O)(=O)N2CCCc3ccccc32)cc1)C1CCS(=O)(=O)C1 (stereo not drawn)	.	.	72.1	.	.	.
COc1cccc(N=Nc2ccc(O)c3ncccc23)c1	24	.	40	.	35	41
S=c1[nH]nc(CCc2ccccc2)n1Cc1ccccc1	.	.	.	.	.	.
Cc1cc(C)cc(OC(C)C(=O)Nc2ccc(S(=O)(=O)Nc3cc(C)nc(C)n3)cc2)c1 (stereo not drawn)	.	.	.	.	.	.
N#Cc1c(F)cccc1N1CCN(Cc2ccc3c(c2)OCO3)CC1	.	.	66.1	.	.	.
Cc1ccc(NC(=O)c2sc3ncn(CC(=O)N4CCN(c5ccccn5)CC4)c(=O)c3c2C)cc1Cl	.	.	63.1	.	.	.
Cc1cccc(NC(=O)c2cc(-c3ccc(C)s3)nc3ccccc23)n1	.	.	23.1	.	.	.
CCOC(=O)C1CCCN(C(=O)CNC(=O)c2nn(-c3ccc(OC)c(Cl)c3)c(=O)c3ccccc23)C1 (stereo not drawn)	18.1	.	.	.	.	.

High-throughput results from PubChem BioAssay.
